Article PMC7862700, “An all-to-all approach to the identification of sequence-specific readers for epigenetic DNA modifications on cytosine”

Experiments:
Experiment in all cases: DAPPL (digital affinity profiling via proximity ligation, sequencing); 10 mM Tris-HCl pH 7.5, 50 mM NaCl, 1 mM DTT, 4% glycerol, room temperature, 30 min; GST-TFs on glutathione beads, 16-mer random dsDNA library, 0.1% formaldehyde crosslink after washing; high values mean tight binding
FEV = molecular target: T1, FEV (Homo sapiens, UniProt Q99581 1-238); conditions: protein: recombinant; tags: N-terminal GST; dsDNA, one strand shown
T1 sequence: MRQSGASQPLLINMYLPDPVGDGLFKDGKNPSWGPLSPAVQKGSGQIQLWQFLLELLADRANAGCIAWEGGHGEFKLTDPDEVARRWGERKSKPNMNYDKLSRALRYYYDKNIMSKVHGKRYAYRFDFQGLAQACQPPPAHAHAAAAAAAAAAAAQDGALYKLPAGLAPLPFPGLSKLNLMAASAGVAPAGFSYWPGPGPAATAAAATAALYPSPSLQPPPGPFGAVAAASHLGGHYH
Outline: (§1)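 Pools of DNA-barcoded human transcription factors, expressed in yeast as GST fusions on glutathione beads and combined with a tag-only sample, were incubated with 200 nmole of a 16-mer random double-stranded DNA library. Incubation took 30 min at room temperature in Tris/NaCl/DTT/glycerol buffer and was followed by washing, 0.1% formaldehyde crosslinking, proximity ligation (BsaI/T4 ligase, 1 h, 37 °C), PCR amplification and sequencing on an Illumina NextSeq500. Binding signal is the ratio of a hexamer's read frequency for a factor to its frequency for the tag-only sample.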

ETV5 = ETV5 (Homo sapiens, UniProt P41161 1-510); conditions: protein: recombinant; tags: N-terminal GST; dsDNA, one strand shown
ETV5, sequence (P41161 whole entry): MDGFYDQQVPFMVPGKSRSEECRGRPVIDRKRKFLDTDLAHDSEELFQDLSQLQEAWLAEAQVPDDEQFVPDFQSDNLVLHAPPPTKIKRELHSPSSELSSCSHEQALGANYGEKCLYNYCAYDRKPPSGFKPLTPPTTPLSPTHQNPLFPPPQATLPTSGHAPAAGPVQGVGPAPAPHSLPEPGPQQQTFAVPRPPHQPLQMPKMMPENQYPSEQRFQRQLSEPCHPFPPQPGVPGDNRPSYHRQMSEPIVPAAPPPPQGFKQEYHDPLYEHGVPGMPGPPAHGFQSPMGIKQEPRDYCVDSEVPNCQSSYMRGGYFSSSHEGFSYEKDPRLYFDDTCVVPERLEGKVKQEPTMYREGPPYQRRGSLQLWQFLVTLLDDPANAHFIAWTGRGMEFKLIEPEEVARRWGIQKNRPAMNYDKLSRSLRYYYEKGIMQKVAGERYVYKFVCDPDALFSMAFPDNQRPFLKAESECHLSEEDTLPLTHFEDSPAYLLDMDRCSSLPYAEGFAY
Outline: as §1

HSF1 = HSF1 (Homo sapiens, UniProt Q00613 1-529); conditions: protein: recombinant; tags: N-terminal GST; chain copies: 3; dsDNA, one strand shown
HSF1, sequence (Q00613 whole entry): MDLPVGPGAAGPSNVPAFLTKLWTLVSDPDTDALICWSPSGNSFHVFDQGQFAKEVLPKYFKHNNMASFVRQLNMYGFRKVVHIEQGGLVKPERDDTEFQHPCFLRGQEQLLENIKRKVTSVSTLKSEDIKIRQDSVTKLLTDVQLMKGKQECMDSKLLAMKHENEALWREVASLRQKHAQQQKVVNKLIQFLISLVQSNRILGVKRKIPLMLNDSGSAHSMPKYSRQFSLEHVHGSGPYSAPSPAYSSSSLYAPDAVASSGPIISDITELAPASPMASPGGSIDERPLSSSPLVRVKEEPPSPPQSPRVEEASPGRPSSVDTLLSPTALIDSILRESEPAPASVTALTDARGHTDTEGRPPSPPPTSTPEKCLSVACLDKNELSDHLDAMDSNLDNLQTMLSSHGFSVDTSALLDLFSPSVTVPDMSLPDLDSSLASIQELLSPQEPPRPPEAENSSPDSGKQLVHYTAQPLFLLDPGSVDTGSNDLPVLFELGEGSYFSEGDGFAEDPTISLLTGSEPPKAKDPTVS
Outline: as §1

SPIC = molecular target: T2, SPIC (Homo sapiens, UniProt Q8N5J4 1-248); conditions: protein: recombinant; tags: N-terminal GST; dsDNA, one strand shown
T2 sequence: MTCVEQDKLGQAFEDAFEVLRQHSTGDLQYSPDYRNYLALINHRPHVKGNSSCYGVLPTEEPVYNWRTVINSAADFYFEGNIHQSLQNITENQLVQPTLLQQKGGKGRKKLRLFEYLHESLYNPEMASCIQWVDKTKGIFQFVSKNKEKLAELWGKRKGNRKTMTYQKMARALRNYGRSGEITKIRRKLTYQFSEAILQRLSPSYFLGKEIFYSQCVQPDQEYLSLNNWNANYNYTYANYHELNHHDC
Outline: as §1

ELF4 = ELF4 (Homo sapiens, UniProt Q99607 1-663); conditions: protein: recombinant; tags: N-terminal GST; dsDNA, one strand shown
ELF4, sequence (Q99607 whole entry): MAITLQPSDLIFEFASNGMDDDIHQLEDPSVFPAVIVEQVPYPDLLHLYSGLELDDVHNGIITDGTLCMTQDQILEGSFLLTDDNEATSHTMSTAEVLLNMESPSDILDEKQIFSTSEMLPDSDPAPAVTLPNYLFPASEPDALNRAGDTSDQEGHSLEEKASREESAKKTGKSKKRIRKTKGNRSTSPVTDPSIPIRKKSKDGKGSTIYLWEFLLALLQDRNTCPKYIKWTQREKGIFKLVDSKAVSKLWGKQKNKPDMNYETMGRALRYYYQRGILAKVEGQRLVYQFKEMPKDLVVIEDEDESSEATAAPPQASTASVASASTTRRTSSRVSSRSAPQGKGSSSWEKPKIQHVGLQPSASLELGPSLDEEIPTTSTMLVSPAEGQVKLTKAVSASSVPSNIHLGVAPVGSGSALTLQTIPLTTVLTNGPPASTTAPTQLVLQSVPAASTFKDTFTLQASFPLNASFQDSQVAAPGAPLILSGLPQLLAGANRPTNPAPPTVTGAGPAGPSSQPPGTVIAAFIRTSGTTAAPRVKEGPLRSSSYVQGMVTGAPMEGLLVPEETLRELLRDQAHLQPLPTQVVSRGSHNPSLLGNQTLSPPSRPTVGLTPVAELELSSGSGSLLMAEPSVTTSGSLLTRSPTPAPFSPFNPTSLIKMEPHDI
Outline: as §1

ELK4 = molecular target: T3, ELK4 (Homo sapiens, UniProt P28324-2 1-405); conditions: protein: recombinant; tags: N-terminal GST; dsDNA, one strand shown
T3 sequence: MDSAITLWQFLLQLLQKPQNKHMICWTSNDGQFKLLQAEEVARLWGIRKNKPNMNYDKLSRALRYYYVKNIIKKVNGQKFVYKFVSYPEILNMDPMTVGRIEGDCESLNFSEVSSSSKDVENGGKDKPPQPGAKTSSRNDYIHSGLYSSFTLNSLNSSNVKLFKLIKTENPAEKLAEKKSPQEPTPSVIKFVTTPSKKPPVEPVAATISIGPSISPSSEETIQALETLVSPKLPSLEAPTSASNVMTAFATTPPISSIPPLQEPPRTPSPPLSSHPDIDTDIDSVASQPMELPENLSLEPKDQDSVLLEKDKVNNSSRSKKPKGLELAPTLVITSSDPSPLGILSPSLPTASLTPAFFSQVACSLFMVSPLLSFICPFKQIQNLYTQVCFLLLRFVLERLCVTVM
Outline: as §1

ETV2 = molecular target: T4, ETV2 (Homo sapiens, UniProt O00321 1-342); conditions: protein: recombinant; tags: N-terminal GST; dsDNA, one strand shown
T4 sequence: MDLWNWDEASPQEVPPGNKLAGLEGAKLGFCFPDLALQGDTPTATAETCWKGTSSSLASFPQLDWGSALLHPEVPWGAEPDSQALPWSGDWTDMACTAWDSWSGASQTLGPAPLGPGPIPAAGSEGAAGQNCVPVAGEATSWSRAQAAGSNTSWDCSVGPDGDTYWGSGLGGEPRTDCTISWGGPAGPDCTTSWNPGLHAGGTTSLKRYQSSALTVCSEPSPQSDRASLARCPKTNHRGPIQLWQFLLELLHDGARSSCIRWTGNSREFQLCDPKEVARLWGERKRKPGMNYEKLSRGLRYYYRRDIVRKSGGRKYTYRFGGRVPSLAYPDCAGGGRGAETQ
Outline: as §1

ELF3 = molecular target: T5, ELF3 (Homo sapiens, UniProt P78545 1-371); conditions: protein: recombinant; tags: N-terminal GST; dsDNA, one strand shown
T5 sequence: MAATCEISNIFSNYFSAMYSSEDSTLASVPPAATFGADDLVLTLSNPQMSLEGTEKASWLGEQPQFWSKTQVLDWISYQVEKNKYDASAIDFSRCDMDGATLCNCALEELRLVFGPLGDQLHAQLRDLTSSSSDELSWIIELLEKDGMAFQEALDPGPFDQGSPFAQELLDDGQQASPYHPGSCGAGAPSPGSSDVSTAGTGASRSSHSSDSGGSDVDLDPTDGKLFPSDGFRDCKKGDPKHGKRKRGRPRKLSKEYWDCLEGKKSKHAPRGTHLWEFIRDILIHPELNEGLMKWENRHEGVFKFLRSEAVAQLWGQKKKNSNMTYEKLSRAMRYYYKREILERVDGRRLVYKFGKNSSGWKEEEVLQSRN
Outline: as §1

CRX = CRX (Homo sapiens, UniProt O43186 1-299); conditions: protein: recombinant; tags: N-terminal GST; dsDNA, one strand shown
CRX, sequence (O43186 whole entry): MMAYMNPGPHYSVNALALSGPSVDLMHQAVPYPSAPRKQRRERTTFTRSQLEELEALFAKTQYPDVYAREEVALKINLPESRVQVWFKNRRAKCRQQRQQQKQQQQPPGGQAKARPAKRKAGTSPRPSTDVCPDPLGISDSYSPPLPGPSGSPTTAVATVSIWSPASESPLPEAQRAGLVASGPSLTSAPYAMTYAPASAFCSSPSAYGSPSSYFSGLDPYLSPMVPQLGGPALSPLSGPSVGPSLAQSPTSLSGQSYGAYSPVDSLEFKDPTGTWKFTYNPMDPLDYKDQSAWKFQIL
Outline: as §1

ETV1 = ETV1 (Homo sapiens, UniProt P50549 1-477); conditions: protein: recombinant; tags: N-terminal GST; dsDNA, one strand shown
ETV1, sequence (P50549 whole entry): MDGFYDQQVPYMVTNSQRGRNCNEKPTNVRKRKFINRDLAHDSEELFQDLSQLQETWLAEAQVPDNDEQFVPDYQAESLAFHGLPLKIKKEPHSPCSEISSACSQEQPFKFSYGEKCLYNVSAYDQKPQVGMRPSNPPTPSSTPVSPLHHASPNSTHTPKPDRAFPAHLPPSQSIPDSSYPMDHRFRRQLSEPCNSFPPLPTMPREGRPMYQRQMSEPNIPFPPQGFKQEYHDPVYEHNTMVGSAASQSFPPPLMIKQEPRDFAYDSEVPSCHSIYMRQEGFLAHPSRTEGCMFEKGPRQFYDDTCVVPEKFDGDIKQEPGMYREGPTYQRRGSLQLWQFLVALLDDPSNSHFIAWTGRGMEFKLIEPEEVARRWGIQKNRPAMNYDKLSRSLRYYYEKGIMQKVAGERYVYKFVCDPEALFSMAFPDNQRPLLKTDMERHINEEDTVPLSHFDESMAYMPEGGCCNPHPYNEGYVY
Outline: as §1

ERF = molecular target: T6, ERF (Homo sapiens, UniProt P50548 1-548); conditions: protein: recombinant; tags: N-terminal GST; dsDNA, one strand shown
T6 sequence: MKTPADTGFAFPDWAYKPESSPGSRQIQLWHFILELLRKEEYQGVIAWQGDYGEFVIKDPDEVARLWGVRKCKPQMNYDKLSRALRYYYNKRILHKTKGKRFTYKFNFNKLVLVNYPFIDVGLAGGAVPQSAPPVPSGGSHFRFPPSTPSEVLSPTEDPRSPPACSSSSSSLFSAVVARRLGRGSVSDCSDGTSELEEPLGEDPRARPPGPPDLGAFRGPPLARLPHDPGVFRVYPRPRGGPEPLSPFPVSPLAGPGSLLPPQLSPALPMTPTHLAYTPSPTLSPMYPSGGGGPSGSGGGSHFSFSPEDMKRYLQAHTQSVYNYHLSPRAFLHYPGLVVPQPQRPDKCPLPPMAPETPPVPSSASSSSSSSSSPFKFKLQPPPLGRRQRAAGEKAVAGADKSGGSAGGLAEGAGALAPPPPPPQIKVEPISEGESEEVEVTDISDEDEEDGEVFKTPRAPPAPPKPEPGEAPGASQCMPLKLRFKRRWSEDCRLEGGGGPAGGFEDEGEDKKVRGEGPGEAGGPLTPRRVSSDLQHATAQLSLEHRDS
Outline: as §1

ETV3L = molecular target: T7, ETV3L (Homo sapiens, UniProt Q6ZN32 1-361); conditions: protein: recombinant; tags: N-terminal GST; dsDNA, one strand shown
T7 sequence: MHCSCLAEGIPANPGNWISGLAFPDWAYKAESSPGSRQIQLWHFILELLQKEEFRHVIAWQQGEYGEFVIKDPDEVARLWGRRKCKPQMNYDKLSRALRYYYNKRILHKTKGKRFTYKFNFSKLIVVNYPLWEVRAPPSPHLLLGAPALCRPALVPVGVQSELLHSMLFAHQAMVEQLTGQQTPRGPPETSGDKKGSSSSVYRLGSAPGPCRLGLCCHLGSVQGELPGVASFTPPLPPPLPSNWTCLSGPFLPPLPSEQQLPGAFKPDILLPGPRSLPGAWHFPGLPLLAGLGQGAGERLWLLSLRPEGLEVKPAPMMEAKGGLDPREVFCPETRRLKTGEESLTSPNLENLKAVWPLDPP
Outline: as §1

ETS2 = molecular target: T8, ETS2 (Homo sapiens, UniProt P15036 1-469); conditions: protein: recombinant; tags: N-terminal GST; dsDNA, one strand shown
T8 sequence: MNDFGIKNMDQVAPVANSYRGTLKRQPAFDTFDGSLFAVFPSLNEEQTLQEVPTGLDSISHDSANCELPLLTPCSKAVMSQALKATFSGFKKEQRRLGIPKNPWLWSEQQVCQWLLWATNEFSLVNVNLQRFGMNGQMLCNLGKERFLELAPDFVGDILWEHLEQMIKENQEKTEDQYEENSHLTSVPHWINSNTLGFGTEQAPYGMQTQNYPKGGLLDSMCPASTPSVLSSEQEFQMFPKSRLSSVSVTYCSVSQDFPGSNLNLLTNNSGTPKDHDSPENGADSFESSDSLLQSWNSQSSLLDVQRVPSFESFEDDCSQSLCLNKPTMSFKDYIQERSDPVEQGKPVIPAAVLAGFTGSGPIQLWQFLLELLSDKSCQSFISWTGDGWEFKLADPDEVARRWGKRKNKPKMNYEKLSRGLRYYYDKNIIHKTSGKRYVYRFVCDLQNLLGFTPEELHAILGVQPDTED
Outline: as §1

ETV7 = molecular target: T9, ETV7 (Homo sapiens, UniProt Q9Y603 1-341); conditions: protein: recombinant; tags: N-terminal GST; dsDNA, one strand shown
T9 sequence: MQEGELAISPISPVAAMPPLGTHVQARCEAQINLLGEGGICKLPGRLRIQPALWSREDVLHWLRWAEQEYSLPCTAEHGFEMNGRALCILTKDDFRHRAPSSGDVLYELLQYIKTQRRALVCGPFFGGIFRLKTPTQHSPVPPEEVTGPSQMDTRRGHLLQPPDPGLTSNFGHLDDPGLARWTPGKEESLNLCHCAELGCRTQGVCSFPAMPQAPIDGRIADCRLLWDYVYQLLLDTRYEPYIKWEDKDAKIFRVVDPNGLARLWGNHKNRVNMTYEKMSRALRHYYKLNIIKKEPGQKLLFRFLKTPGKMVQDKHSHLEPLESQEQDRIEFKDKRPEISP
Outline: as §1

ELF5 = molecular target: T10, ELF5 (Homo sapiens, UniProt Q9UKW6-2 1-255); conditions: protein: recombinant; tags: N-terminal GST; dsDNA, one strand shown
T10 sequence: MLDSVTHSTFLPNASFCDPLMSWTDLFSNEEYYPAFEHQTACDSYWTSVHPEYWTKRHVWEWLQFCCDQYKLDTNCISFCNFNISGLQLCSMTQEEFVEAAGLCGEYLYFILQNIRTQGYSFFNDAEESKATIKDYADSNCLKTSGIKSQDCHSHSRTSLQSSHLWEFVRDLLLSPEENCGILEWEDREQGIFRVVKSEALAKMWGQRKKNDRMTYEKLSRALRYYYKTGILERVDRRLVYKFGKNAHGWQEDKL
Outline: as §1

ETV3 = molecular target: T11, ETV3 (Homo sapiens, UniProt P41162-2 1-143); conditions: protein: recombinant; tags: N-terminal GST; dsDNA, one strand shown
T11 sequence: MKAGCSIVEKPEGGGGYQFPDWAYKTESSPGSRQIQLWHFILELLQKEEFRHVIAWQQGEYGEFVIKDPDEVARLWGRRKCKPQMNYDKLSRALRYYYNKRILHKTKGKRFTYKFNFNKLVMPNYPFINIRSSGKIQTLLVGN
Outline: as §1

ETV6 = ETV6 (Homo sapiens, UniProt P41212 1-452); conditions: protein: recombinant; tags: N-terminal GST; dsDNA, one strand shown
ETV6, sequence (P41212 whole entry): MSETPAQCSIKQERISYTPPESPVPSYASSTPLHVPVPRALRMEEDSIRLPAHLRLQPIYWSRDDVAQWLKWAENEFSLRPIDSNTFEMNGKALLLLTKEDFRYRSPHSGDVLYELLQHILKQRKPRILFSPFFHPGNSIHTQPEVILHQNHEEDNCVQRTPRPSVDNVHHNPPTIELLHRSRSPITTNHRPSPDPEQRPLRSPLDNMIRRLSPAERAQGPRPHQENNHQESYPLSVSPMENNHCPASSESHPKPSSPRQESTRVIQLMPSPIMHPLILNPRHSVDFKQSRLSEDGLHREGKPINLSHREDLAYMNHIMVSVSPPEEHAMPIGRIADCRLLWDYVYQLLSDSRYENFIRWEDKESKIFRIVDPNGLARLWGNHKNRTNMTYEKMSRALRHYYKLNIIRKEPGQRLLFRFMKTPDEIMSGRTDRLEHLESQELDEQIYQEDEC
Outline: as §1

Question: How did the binding signal (FEV) turn out when GCTCGA was run?
Answer: 1.25 fold enrichment (6-mer frequency, TF over GST control)

Question: What about the binding signal (ETV5) of the same sequence?
Answer: 1.22 fold enrichment (6-mer frequency, TF over GST control)

Question: What about the binding signal (HSF1) of the same sequence?
Answer: 1.74 fold enrichment (6-mer frequency, TF over GST control)

Question: What about the binding signal (SPIC) of the same sequence?
Answer: 1.31 fold enrichment (6-mer frequency, TF over GST control)

Question: And the binding signal (ELF4)?
Answer: 1.25 fold enrichment (6-mer frequency, TF over GST control)

Question: And the binding signal (ELK4)?
Answer: 1.29 fold enrichment (6-mer frequency, TF over GST control)

Question: And the binding signal (ETV2)?
Answer: 1.07 fold enrichment (6-mer frequency, TF over GST control)

Question: What about the binding signal (ELF3) of the same sequence?
Answer: 1.24 fold enrichment (6-mer frequency, TF over GST control)

Question: And the binding signal (CRX)?
Answer: 1.17 fold enrichment (6-mer frequency, TF over GST control)

Question: What about the binding signal (ETV1) of the same sequence?
Answer: 1.07 fold enrichment (6-mer frequency, TF over GST control)

Question: And the binding signal (ERF)?
Answer: 1.24 fold enrichment (6-mer frequency, TF over GST control)

Question: What about the binding signal (ETV3L) of the same sequence?
Answer: 1.26 fold enrichment (6-mer frequency, TF over GST control)

Question: And the binding signal (ETS2)?
Answer: 1.19 fold enrichment (6-mer frequency, TF over GST control)

Question: What about the binding signal (ETV7) of the same sequence?
Answer: 1.11 fold enrichment (6-mer frequency, TF over GST control)

Question: And the binding signal (ELF5)?
Answer: 1.1 fold enrichment (6-mer frequency, TF over GST control)

Question: What about the binding signal (ETV3) of the same sequence?
Answer: 1.14 fold enrichment (6-mer frequency, TF over GST control)

Question: What about the binding signal (ETV6) of the same sequence?
Answer: 1.25 fold enrichment (6-mer frequency, TF over GST control)
